IDE cell inh: cellular human IDE inhibition; P14735; HEK cells, FAbetaB cleavage, fluorescence polarization; inhibition, % at 5.59 µM; hit rate 0.41% among 320,000; AID 434962;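 active means percent inhibition above the average of all tested compounds plus 3 SD, set per screening campaign, cut at about 16% in these data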;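 further: IDE supplied by intact live HEK cells; FP after avidin binding of uncleaved biotin substrate so inhibition keeps polarization high; 0% = DMSO wells and 100% = 60 µM reference IDE inhibitor Ii1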
Target sequence (P14735 whole entry, looked up): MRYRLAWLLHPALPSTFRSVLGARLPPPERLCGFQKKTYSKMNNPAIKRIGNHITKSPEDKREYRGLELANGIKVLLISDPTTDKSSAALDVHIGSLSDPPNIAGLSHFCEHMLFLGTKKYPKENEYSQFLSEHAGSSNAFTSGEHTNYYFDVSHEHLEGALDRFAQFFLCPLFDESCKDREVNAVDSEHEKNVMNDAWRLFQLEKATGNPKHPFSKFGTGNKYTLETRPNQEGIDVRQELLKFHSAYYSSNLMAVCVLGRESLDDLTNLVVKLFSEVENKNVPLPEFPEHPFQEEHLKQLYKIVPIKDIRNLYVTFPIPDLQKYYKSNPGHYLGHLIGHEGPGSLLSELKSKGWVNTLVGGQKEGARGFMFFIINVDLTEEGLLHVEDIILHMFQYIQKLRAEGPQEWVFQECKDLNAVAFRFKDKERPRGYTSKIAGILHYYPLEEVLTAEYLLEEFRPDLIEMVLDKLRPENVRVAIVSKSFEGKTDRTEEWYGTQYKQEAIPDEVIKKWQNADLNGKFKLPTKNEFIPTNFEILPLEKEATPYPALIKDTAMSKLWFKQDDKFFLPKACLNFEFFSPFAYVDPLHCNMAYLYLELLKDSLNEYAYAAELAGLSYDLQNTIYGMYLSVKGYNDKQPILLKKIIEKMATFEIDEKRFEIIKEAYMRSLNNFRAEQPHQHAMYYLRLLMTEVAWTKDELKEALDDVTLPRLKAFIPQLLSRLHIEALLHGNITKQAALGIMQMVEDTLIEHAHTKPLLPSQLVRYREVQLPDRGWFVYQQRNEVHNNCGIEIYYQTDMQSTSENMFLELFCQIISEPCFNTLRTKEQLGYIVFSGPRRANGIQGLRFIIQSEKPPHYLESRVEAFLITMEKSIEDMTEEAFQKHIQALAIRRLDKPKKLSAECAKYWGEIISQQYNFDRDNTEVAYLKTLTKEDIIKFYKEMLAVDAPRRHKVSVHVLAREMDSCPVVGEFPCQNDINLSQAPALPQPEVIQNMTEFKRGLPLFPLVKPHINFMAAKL
PolyA inhibitor: yeast polyadenylation inhibition | S. cerevisiae SKY197-pL101 polyadenylation reporter, beta-gal luminescence; efflux-impaired pdr1/pdr3 knockout yeast; score 100 = 6 SD above DMSO | activity score, % at 12 µM | hit rate 0.02% among 300,000 | AID 1875;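 active means lowest replicate activity score at least 50, where 100 means six control SD above control mean; inconclusive means lowest score under 50 but half or more replicates reach 50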;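 further: yeast exposed to compound for 9 h at 30 °C; higher score means more reporter readthrough which indicates perturbed polyadenylation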
PfM18AAP inh: blocks P. falciparum M18 aspartyl aminopeptidase; recombinant PfM18AAP, H-Glu-NHMec fluorogenic cleavage; inhibition, % at 7.35 µM; hit rate 1.2% among 290,000;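 active means inhibition above the campaign mean inhibition over all tested compounds plus 3 SD, cut at about 28% in these data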;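 further: 0% = plate median of test compound wells and 100% = 2 mM ZnCl2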
ALR H2O2 inh: inhibitors of human sulfhydryl oxidase ALR; purified ALR, DTT oxidation, H2O2 HRP-luminol luminescence; inhibition, % (concentration not given with the values); hit rate 3.8% among 290,000; AID 485317;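 active means mean replicate inhibition above about 79%, with every replicate also reaching it, limit read from the data; inconclusive means only one of the two criteria met; inactive means mean below limit and not every replicate reaching it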
CaV13 ICDI inh: Disruptors of the CACNA1D IQ motif to Ca2+-dependent inactivation inhibitor domain association, primary screening, Förster resonance energy transfer in intact living …; HEK cells, CFP/YFP FRET ICDI-IQ, plate reader, 10 min; percent FRET-ratio fall versus neutral wells; inhibition, % at 12.3 µM; hit rate 0.098% among 340,000;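 active means mean replicate inhibition of at least 30% and at least 1% of replicates passing that level; inconclusive means only one of the two criteria is met; inactive means neither criterion is met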;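 further: 0% = median of the neutral control wells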
IDE act: IDE (human) activation, cell-based; HEK cells, FAbeta-B cleavage, fluorescence polarization; 0% vehicle, 100% cell-free pure enzyme wells; hit rate 0.073% among 340,000; P14735; activation, % at 5.96 µM;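 active means activation above the mean of all tested compounds plus 3 SD, set per screening campaign, cut at about 17% in these data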
Starred values were filed as active, the others as inactive; ? = inconclusive; / = not tested or not shown; + = active, no number. Compounds with a hit are over-represented: about 4.1% of the library has one in this group of screens.

SMILES	IDE cell inh	PolyA inhibitor	PfM18AAP inh	ALR H2O2 inh	CaV13 ICDI inh	IDE act
Cc1oc(-c2cccs2)nc1CSCC(=O)N1CCC2(CC1)OCCO2	4.7	21.7	-7.4	99.1*	-5.5	6.8
CCCCn1nnnc1C(c1cccs1)N1CCC2(CC1)C(=O)NCN2c1ccccc1 (stereo unspecified)	/	/	/	/	-6.0	/
CN1CCC(c2c[nH]c3ccc(O)cc23)CC1	/	/	/	/	-4.3	5.6
CC1CCCC(C)N1/N=C/c1c[nH]c2ccc(Br)cc12 (stereo unspecified)	1.2	-9.4	2.0	98.6*	-1.2	3.4
O=C(NC1(C(F)(F)F)Oc2ccc(Cl)cc2O1)N1CCC2(CC1)OCCO2 (stereo unspecified)	5.0	10.1	97.6*	99.2*	-7.4	-0.5
Cc1ccc2nc(-c3ccc(CN4CCC(n5c(=O)[nH]c6cc(Cl)ccc65)CC4)cc3)c(-c3ccccc3)nc2c1	/	/	/	/	-15.7	/
O=C1CC(c2ccccc2)CN1 (stereo unspecified)	5.3	17.0	-0.3	-1.2	-28.8	5.3
CCOc1cc(-c2nc3c(C)cccn3c2NCC2CCCO2)ccc1O (stereo unspecified)	2.5	-7.4	22.7	96.5*	-3.0	1.4
Cc1ccc(OC(=O)N(C)C[C@@H]2OCc3cnnn3CCCC(=O)N([C@H](C)CO)C[C@H]2C)cc1	/	/	/	/	-5.2	/
O=C(c1ccc2c(c1)ncn2-c1ccc(F)cc1F)N1CCC2(CC1)OCCO2	-5.1	0.5	-0.8	-3.9	0.1	2.3
COC(=O)N(C)c1ccc(C(O)(C(=O)OC)C(F)(F)F)cc1 (stereo unspecified)	0.3	-6.1	-1.6	-26.6	3.4	3.5
N[C@@H](Cc1ccc(N(CCCl)CCCl)cc1)C(=O)O	4.8	/	/	-4.5	-4.9	-1.4
S=P(Nn1cnnc1)(c1ccc(Br)cc1)c1ccc(Br)cc1	3.4	-14.9	29.2*	-2.6	-6.3	3.0
COC(=O)C(O)(c1ccc2c(c1)CCCN2)C(F)(F)F (stereo unspecified)	-2.4	-6.6	-0.1	96.6*	-8.7	4.0
Cc1ccc(CN2CCN(CC(=O)N3CCC4(CC3)OCCO4)C2=O)cc1	-0.5	3.8	-5.2	18.7	-0.7	2.8
CC(=O)O[C@@H]1/C=C/[C@](C)(O)C[C@@H](C)C/C=C/[C@H]2[C@@H]3O[C@]3(C)[C@@H](C)[C@H]3[C@H](Cc4ccccc4)NC(=O)[C@@]312	1.3	-0.1	/	/	/	/
CNC(=O)Oc1cccc(-c2cn3cc(OC(=O)NC)ccc3n2)c1	6.0	/	31.0*	31.5	-7.1	4.5
CCC(C)n1c(O)c(/C=N/Nc2ccccc2)c(=O)[nH]c1=S (stereo unspecified)	2.9	-10.1	6.5	99.9*	-2.7	3.2
CCC/C=C(\CCC)C(NP(=O)(c1ccccc1)c1ccccc1)c1ccccc1 (stereo unspecified)	2.1	-12.1	/	-9.7	/	/
COc1ccc(/C=N/N=C(/N)N[N+](=O)[O-])c(OC)c1	-1.0	7.7	-6.7	-4.6	/	7.2
O=c1[nH]c(=O)n(CCC2=CCCCC2)c(O)c1/C=N/Nc1ccccc1	-4.7	-25.1	-1.4	98.2*	-4.4	3.0
CC(Cc1ccccc1Sc1ccccc1O)N(C)C (stereo unspecified)	0.8	0.3	-3.4	97.9*	/	4.1
C[C@@H]1CN([C@H](C)CO)C(=O)CCCn2nncc2CO[C@H]1CN(C)C(=O)Oc1ccccc1	/	/	/	/	-5.2	/
CCN(CC)C(=O)c1ccc2c(c1)C1C(Cl)C(Sc3ccccc3[N+](=O)[O-])CC1C(C(=O)O)N2 (stereo unspecified)	2.4	2.0	23.8	97.0*	/	9.8
Cn1nc(-c2ccc(OCC(=O)N3CCN(Cc4ccccc4)CC3)cc2)c2ccccc2c1=O	4.8	-12.6	0.7	-19.3	-7.9	0.6
SMILES	IDE cell inh	PolyA inhibitor	PfM18AAP inh	ALR H2O2 inh	CaV13 ICDI inh	IDE act
Cc1cccn2c(NCC3CCCO3)c(C(C)C)nc12 (stereo unspecified)	-2.4	10.1	5.9	77.5*	-4.4	1.6
O=C(c1ccc2c(c1)N(Cc1ccc(F)cc1)CCS2)N1CCC2(CC1)OCCO2	3.7	2.9	6.6	82.0*	-4.4	0.9
CC(=O)OC1CCC2(C)C(CCC3C2CC(=O)C2(C)C3CC(N3CC3)C2C(C)=O)C1 (stereo unspecified)	/	/	/	/	-5.3	2.6
Cc1cc2c(C(C)C)c(O)c(O)c(C=O)c2c(O)c1-c1c(C)cc2c(C(C)C)c(O)c(O)c(C=O)c2c1O	/	/	31.8*	/	-1.8	/
NCC(O)c1cc(O)c(O)cc1F (stereo unspecified)	-1.3	/	/	82.5*	-5.3	11.0
O=S(=O)(c1ccc2ccccc2c1)N1Cc2cc(Br)ccc2-n2nncc2C1	/	/	/	/	-4.5	/
Cc1c(C(=O)N2CCC3(CC2)OCCO3)sc2ncnc(N3CCc4ccccc4C3)c12	-1.1	-3.2	-10.0	-8.1	-5.2	-2.9
Oc1cc(O)cc(/C=C/c2ccc(O)cc2O)c1	-1.9	/	/	?	/	-1.7
Cc1ccc(CN2CCSc3ccc(C(=O)N4CCC5(CC4)OCCO5)cc32)cc1	9.1	-14.7	1.9	79.8*	-2.3	4.7
Cc1ccc(NP(=O)(c2ccccc2)c2nc3ccccc3s2)cc1 (stereo unspecified)	-2.6	-27.7	-3.0	-12.2	-4.8	-2.0
O=P(N1CC1)(N1CC1)N1CCc2ccccc21	/	/	/	/	-7.7	8.5
O=c1[nH]c(=O)n(Cc2ccc(F)cc2)c(O)c1/C=N/Nc1ccccc1	-4.6	-10.5	9.0	98.6*	-7.2	-4.1
N/C(=N\N=C/c1ccc(-c2ccc(O)c(C(=O)O)c2)o1)N[N+](=O)[O-]	0.4	-4.9	31.5*	38.1	-3.7	-4.8
COc1ccc(-c2nc(CSCC(=O)N3CCC4(CC3)OCCO4)c(C)o2)cc1OC	-1.9	-13.4	2.0	99.8*	-3.0	-0.8
Nc1ccc2ccc3cccc[n+]3c2c1	-28.0	0.4	5.5	-18.7	+	46.1*
O=c1[nH]cnc2nc(-c3ccc(N(CCCl)CCCl)cc3)[nH]c12	/	/	/	/	-5.8	3.9
N=C1c2ccccc2CN1c1ccc(F)c([N+](=O)[O-])c1	-4.3	-8.0	1.9	17.5	-16.2	3.1
O=C(c1ccccc1)C1NC1c1ccccc1 (stereo unspecified)	3.0	-0.1	4.4	0.8	-3.0	19.7*
COc1ccc(NC(=O)N2CCC3(CC2)OCCO3)cc1OC	-6.1	16.3	-2.0	-13.5	-4.8	6.9
O=C(Cc1cccs1)N1CCC2(CC1)OCCO2	-1.2	4.4	-4.6	-3.4	-6.3	2.5
O=C(O)CCCc1ccc(N(CCCl)CCCl)cc1	-2.5	-5.1	13.1	98.7*	-4.8	-1.5
Cc1[nH]c2ccccc2c1/C=N/O	3.7	-9.2	-8.1	95.8*	-5.6	4.2

Screening data: PubChem BioAssay, several laboratories
